Where “and” joins values, the source holds several entries; their conditions need not be identical. Identical values can stand only once. Calls of active or inactive are those of the source.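 The calls were made as follows: active = compounds whose cell count with miR-34 switched on is under 0.7 times the count with it off; inactive = the rest.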

This note sets out measurements from PubChem BioAssay.

The first experiment in a line: sensitizers of A549 cells to miR-34 induction, primary screen, imaging, A549 dox-inducible miR-34, nuclei and caspase counts (AID 1347080). Also: test concentration not given here. The conditions noted are these: A549 miR-34 inducible, Hoechst nuclei count, 48 h; stronger effect = lower value; cell number ratio, induced over uninduced.
`COP(=O)(OC)OC=C(Cl)Cl`: the fold change was 0.895 (inactive).
Turning to `FC(F)(F)c1cccc(C2=CCN(CCc3ccc4ccccc4c3)CC2)c1`, the fold change was 0.954 (inactive).
The same measure, in the same setting: the value for `C=CCN1C[C@H](C)N([C@H](c2ccc(C(=O)N(CC)CC)cc2)c2cccc(OC)c2)C[C@H]1C` was 0.944 (inactive).
As to `CC(C)(C)OC(=O)c1ncn2c1[C@@H]1CCCN1C(=O)c1c(Br)cccc1-2`, the fold change is 0.898 (inactive).
Consider `Clc1cccc(SC2CCNCC2)n1`, for which the fold change is 1.01 (inactive).
Turning to `O=C(O)c1ccc2[nH]cc(CCCCN3CC=C(c4ccccc4)CC3)c2c1`, the fold change was 0.916 (inactive).

The experiment is the same for the next values; noted with them: A549 miR-34 inducible, Hoechst nuclei count, 48 h; measured here: relative caspase fold change +Dox/-Dox.
In the case of `Cc1cccc(C)c1NC(=O)CN1CCCC1=O`, the fold change was 1.2 and 0.724.
Regarding `CC(=O)[C@H]1CC[C@H]2[C@@H]3CC[C@H]4C[C@H](O)CC[C@]4(C)[C@H]3C(=O)C[C@]12C`, the fold change was 0.8 and 0.773.
The same measure, in the same setting: for `CC(O)CN1CCN(CC(=O)[O-])CCN(CC(=O)[O-])CCN(CC(=O)[O-])CC1.[Gd+3]` (centres undefined) the value was 0.913.
Regarding `CCCN1CCC[C@@H]2Cc3nc(N)ncc3C[C@H]21`, the fold change was 2.12.
On to `CC(C)c1c(CN(C)C(C)Cc2ccccc2)n(C)n(-c2ccccc2)c1=O` (centres undefined), for which the fold change was determined as 1.06.
As to `Cn1c(CCCC(=O)O)nc2cc(N(CCCl)CCCl)ccc21`, the fold change was 0.645 and 1.16.
For `O=[N+]([O-])c1ccc([As](=O)(O)O)cc1`, the fold change came to 1.5.
Regarding `COP(=O)(OC)OC=C(Cl)Cl`, the fold change worked out at 1.25.
For `FC(F)(F)c1cccc(C2=CCN(CCc3ccc4ccccc4c3)CC2)c1`, the fold change was 1.47.
As to `COc1ccc(CN2CCNCC2)c(OC)c1OC`, the fold change was found to be 1.29.
As for `COP(=O)(OC)C(O)C(Cl)(Cl)Cl` (centres undefined), the fold change worked out at 1.24.
In the case of `Cc1ncsc1CCCl`, the fold change was 0.758 and 0.938.
Consider `C=CCN1C[C@H](C)N([C@H](c2ccc(C(=O)N(CC)CC)cc2)c2cccc(OC)c2)C[C@H]1C`, for which the fold change worked out at 1.05.
Regarding `CCCCc1ccc(C(=O)O)nc1`, the fold change was 1.39 and 1.24.
In the case of `Cc1ccc(S(=O)(=O)N[C@@H](CCCCN)C(=O)CCl)cc1`, the fold change was 1.42 and 1.58.
With `Fc1ccc(C(OCCN2CCN(CCCc3ccccc3)CC2)c2ccc(F)cc2)cc1`, the fold change is 0.907 and 1.17 and 0.595.
The same measure, in the same setting: for `CC[N+](CC)(CC)CC` the value was 1.25.
On to `O=c1n(Cl)c(=O)n(Cl)c(=O)n1Cl`, for which the fold change came out at 1.18.
Turning to `CCCCC/C=C\C/C=C\C/C=C\C/C=C\CCCC(=O)NCC(=O)O`, the fold change came to 1.02.
In the case of `CCOC(=O)CC(SP(=S)(OC)OC)C(=O)OCC` (centres undefined), the fold change turned out to be 0.964.
On to `C[C@]12CC[C@H](O)CC1=CC[C@@H]1[C@@H]2CC[C@]2(C)C(=O)CC[C@@H]12`, for which the fold change came out at 1.38.
For `O=C(O)Cc1ccccc1`, the fold change is 4.43 and 1.17.
As for `CC(C)(C)OC(=O)c1ncn2c1[C@@H]1CCCN1C(=O)c1c(Br)cccc1-2`, the fold change was found to be 1.56.
As to `Cc1nnc2n1-c1sc(CCC(=O)N3CCOCC3)cc1C(c1ccccc1Cl)=NC2`, the fold change was 0.912.
On the same count and under the same terms, for `CCCC[N+]1(C)[C@@H]2CC(OC(=O)[C@H](CO)c3ccccc3)C[C@H]1[C@@H]1O[C@@H]12` (some centres undefined) the value was 0.894.
Consider `CNCC(=O)c1ccc(O)c(O)c1`, for which the fold change was 0.648 and 0.466.
Still for that read-out and setting: for `Clc1cccc(SC2CCNCC2)n1` the value was 0.88.
On to `O=C(NC(=O)c1c(F)cccc1F)Nc1cc(Cl)c(OC(F)(F)C(F)C(F)(F)F)cc1Cl` (centres undefined), for which the fold change worked out at 0.7.
Turning to `CC(C)NCC(O)c1ccc(N)c(C#N)c1` (centres undefined), the fold change is 1.24 and 1.48 and 1.65.
Same read-out and setting: the value for `CN1C[C@@H](NS(=O)(=O)N(C)C)C[C@@H]2c3cccc4c3c(cn4C)C[C@H]21` was 1.21; that for `O=C1NCN(c2ccccc2)C12CCN(CC1COc3ccccc3O1)CC2` (centres undefined) was 1.92 and 0.981 and 1.04; that for `COc1ccc(C(=O)c2c(C)n(CCN3CCOCC3)c3ccccc23)cc1` was 1.25.
`N#CC(C#N)=Cc1ccc(O)c(O)c1`: the fold change is 1.77 and 0.329 and 1.5.
On the same count and under the same terms, the value for `O=C(O)c1ccc2[nH]cc(CCCCN3CC=C(c4ccccc4)CC3)c2c1` was 1.13.

Still in this experiment, the particulars now being: A549 miR-34 inducible, Hoechst nuclei count, 48 h; measured here: total cells with miR-34 induction; stronger effect = lower value.
For the molecule `Cc1cccc(C)c1NC(=O)CN1CCCC1=O`, the cell count was 10700 and 8710.
Still for that read-out and setting: the value for `CC(=O)[C@H]1CC[C@H]2[C@@H]3CC[C@H]4C[C@H](O)CC[C@]4(C)[C@H]3C(=O)C[C@]12C` was 11000 and 8700; that for `CC(O)CN1CCN(CC(=O)[O-])CCN(CC(=O)[O-])CCN(CC(=O)[O-])CC1.[Gd+3]` (centres undefined) was 8990.
Regarding `CCCN1CCC[C@@H]2Cc3nc(N)ncc3C[C@H]21`, the cell count is 9790.
Consider `CC(C)c1c(CN(C)C(C)Cc2ccccc2)n(C)n(-c2ccccc2)c1=O` (centres undefined), for which the cell count was determined as 8350.
In the case of `Cn1c(CCCC(=O)O)nc2cc(N(CCCl)CCCl)ccc21`, the cell count is 8630 and 6450.
In the case of `O=[N+]([O-])c1ccc([As](=O)(O)O)cc1`, the cell count was found to be 8880.
Take `COP(=O)(OC)OC=C(Cl)Cl`: the cell count turned out to be 10900.
As for `FC(F)(F)c1cccc(C2=CCN(CCc3ccc4ccccc4c3)CC2)c1`, the cell count is 8420.
Still for that read-out and setting: the value for `COc1ccc(CN2CCNCC2)c(OC)c1OC` was 9020; that for `COP(=O)(OC)C(O)C(Cl)(Cl)Cl` (centres undefined) was 8320.
On to `Cc1ncsc1CCCl`, for which the cell count was 9720 and 8120.
As to `C=CCN1C[C@H](C)N([C@H](c2ccc(C(=O)N(CC)CC)cc2)c2cccc(OC)c2)C[C@H]1C`, the cell count came out at 8480.
In the case of `CCCCc1ccc(C(=O)O)nc1`, the cell count is 9790 and 8980.
Turning to `Cc1ccc(S(=O)(=O)N[C@@H](CCCCN)C(=O)CCl)cc1`, the cell count was 9040 and 5750.
`Fc1ccc(C(OCCN2CCN(CCCc3ccccc3)CC2)c2ccc(F)cc2)cc1`: the cell count was 1750 and 3970 and 2030.
As for `CC[N+](CC)(CC)CC`, the cell count amounted to 9810.
`O=c1n(Cl)c(=O)n(Cl)c(=O)n1Cl`: the cell count was found to be 8670.
On to `CCCCC/C=C\C/C=C\C/C=C\C/C=C\CCCC(=O)NCC(=O)O`, for which the cell count is 5930 and 5790.
For the molecule `CCOC(=O)CC(SP(=S)(OC)OC)C(=O)OCC` (centres undefined), the cell count came to 7400.
`C[C@]12CC[C@H](O)CC1=CC[C@@H]1[C@@H]2CC[C@]2(C)C(=O)CC[C@@H]12`: the cell count amounted to 8820.
Still for that read-out and setting: the value for `O=C(O)Cc1ccccc1` was 10700 and 9120; that for `CC(C)(C)OC(=O)c1ncn2c1[C@@H]1CCCN1C(=O)c1c(Br)cccc1-2` was 6920.
As to `Cc1nnc2n1-c1sc(CCC(=O)N3CCOCC3)cc1C(c1ccccc1Cl)=NC2`, the cell count turned out to be 9280.
The same measure, in the same setting: the value for `CCCC[N+]1(C)[C@@H]2CC(OC(=O)[C@H](CO)c3ccccc3)C[C@H]1[C@@H]1O[C@@H]12` (some centres undefined) was 9520; that for `CNCC(=O)c1ccc(O)c(O)c1` was 6760 and 7680; that for `Clc1cccc(SC2CCNCC2)n1` was 8450.
Take `O=C(NC(=O)c1c(F)cccc1F)Nc1cc(Cl)c(OC(F)(F)C(F)C(F)(F)F)cc1Cl` (centres undefined): the cell count is 7240.
For the molecule `CC(C)NCC(O)c1ccc(N)c(C#N)c1` (centres undefined), the cell count is 6050 and 9400 and 9430.
As for `CN1C[C@@H](NS(=O)(=O)N(C)C)C[C@@H]2c3cccc4c3c(cn4C)C[C@H]21`, the cell count was 9040.
Consider `O=C1NCN(c2ccccc2)C12CCN(CC1COc3ccccc3O1)CC2` (centres undefined), for which the cell count was 9490 and 8620 and 9600.
As for `COc1ccc(C(=O)c2c(C)n(CCN3CCOCC3)c3ccccc23)cc1`, the cell count came out at 9440.
For `N#CC(C#N)=Cc1ccc(O)c(O)c1`, the cell count was 8900 and 8210 and 9690.
Consider `O=C(O)c1ccc2[nH]cc(CCCCN3CC=C(c4ccccc4)CC3)c2c1`, for which the cell count was 8600.
